Screening data as filed in PubChem BioAssay.
This is one part of a sample in which hits are shown more often than they occur.
Pf Dd2 growth = inhibitors of Plasmodium falciparum Dd2 growth; P. falciparum Dd2 growth, SYBR Green, 72 h; Potency, µM (highest dose often 28.9 µM), hits mostly inhibitors; actives 4.3% (n = 120,000); active = well fitted inhibition curve with a large enough effect; note: nearly all actives have a fitted effect of over 65% in size
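Infected erythrocytes (Dd2, 0.3% parasitemia, 2.5% hematocrit final) are added to compound in RPMI-1640/Albumax II medium, grown 72 h at 37C in low oxygen, then lysed with saponin/Triton-X containing SYBR Green and read by fluorescence.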
Numbers stand for hits; i = inactive; [ ] = remark or other dose.

SMILES	Pf Dd2 growth
COCc1ccc(CN[C@H]2C[C@@H](Cc3cc(CCO)on3)C2(C)C)o1	i
COc1cccc(CN2Cc3cc(NC(=O)c4cccs4)ccc3OCC2=O)c1	i
Cc1cnc(CC2CCN(C(=O)C(C)c3ccccc3)CC2)n1Cc1ccc(F)cc1 (centres undefined)	2.2µM
O=C(NC1C[C@H]2CC[C@@H](C1)N2C(=O)CCC1CCCCC1)c1ccncc1 (some centres undefined)	i
Cc1cn2nnc(C(=O)NCCC3=CCCCC3)c2c(=O)[nH]1	10µM
COc1ncccc1-c1cc(-c2c(C)noc2C)cc2c1C(=O)N(C)C2=O	i
Cc1ccccc1Nc1c(-c2ccsc2)nc2c(C)cccn12	i
CC1=C(C(=O)OCc2ccc(C)cc2)C(c2ccccc2C(F)(F)F)CC(=O)N1 (centres undefined)	5.6µM
COc1ccc(-n2nc(C(=O)N3CCN(c4ccc(F)cc4)CC3)c3c4ccccc4n(C)c3c2=O)cc1	i
COC(=O)c1ccc(Cn2c(SCC(=O)Nc3ccc(F)cc3)nc3ccccc32)cc1	i
CS(=O)(=O)N1CCCC(C(=O)N2CCOCC2)CCNC(=O)CC1 (centres undefined)	i
COCCN1Cc2[nH]nc(-c3cccc(C(F)(F)F)c3)c2CC1=O	i
COc1ccc(S(=O)(=O)N(CC(=O)N2CCc3ccccc3C2)c2ccc(C)cc2)cc1	i
CN(C)c1ccc(NC(=O)CCSc2nc(-c3ccco3)cc(C(F)(F)F)n2)cc1	11µM
CC(C)OCCCNC(=O)C1N(C(C)C)C(=O)C12CCCC2 (centres undefined)	i
O=c1[nH]c(N2CCOCC2)nc2c1CCN(Cc1ccsc1)CC2	i[5.79 µM]
CCS(=O)(=O)c1ncc(N(Cc2ccco2)Cc2sccc2C)c(C(=O)Nc2cc(C)ccc2C)n1	5.62µM
Cc1c(C(=O)N(Cc2cccc(Cl)c2)Cc2ccco2)oc2ccccc12	i
CCCC(C)N1CC2(CCN(Cc3nnc(-c4ccccc4)o3)CC2)OC1=O (centres undefined)	i
CCN(CC)C(=O)C(NC(=O)CC(C)C)C1CCN(C(=O)CCc2ccccc2)CC1 (centres undefined)	i
COc1ccc(-c2cc(C(=O)Oc3cccc(C)c3)c3cc(C)ccc3n2)cc1	i
O=C(COc1ccc(-c2nnc3n2CCCC3)cc1)Nc1ccc(F)cc1	5.6µM
COc1ccccc1N1CCN([C@H]2[C@@H]3OC[C@@H](O3)[C@@H](NCc3ccncc3)[C@@H]2O)CC1	i
Cn1nnnc1C1CCCN(C(=O)c2ccc3cc[nH]c3c2)C1 (centres undefined)	i
Cn1nccc1C(=O)N1CC(c2ncc3c(-c4ccc(F)cc4)nccn23)C1	i
SMILES	Pf Dd2 growth
COc1cc(-c2nc(-c3cccc(Cl)c3)c(-c3ccccc3)[nH]2)cc(OC)c1OC	10µM
CC1=C[C@@H](CN2CCC(CO)CC2)[C@H](C(C)C)C[C@H]1Cc1nnc(-c2ccccc2)o1	i
COc1ccc(C(=O)N[C@@H]2CN(C(=O)Nc3cccc(C#N)c3)CCC[C@H]2O)cc1	i
O=C1[C@@H]2C[C@@H](CN2C(=O)Cc2ccccc2)Oc2ccccc2N1CC1CC1	i
O=C(O)c1ccc(NCc2nc3c(n2Cc2ccccc2)C(=O)N(Cc2cccc(Cl)c2)CCN3)cc1	i
CCn1c(CO)nnc1C1CC(NC(=O)CCc2n[nH]c3c2CCCC3)C1 (centres undefined)	i
CC(=O)NCC1CCCN(C(=O)c2cc(Cn3ccc4ccccc43)[nH]n2)C1 (centres undefined)	i
O=C(NCc1ccncc1)C1CCc2nc(N3CCN(C(=O)C4CCC4)CC3)sc2C1 (centres undefined)	i
CCc1ncc(CN2CCCC23CCN(c2ccc(C(F)(F)F)cn2)CC3)cn1	7.94µM
O=C(C1CC1)N1CCC(O)(c2csc(CN3CCc4ccccc4C3)n2)CC1	i
Fc1cccc(CN2CCCC3(CCN(c4cnccn4)C3)C2)c1F (centres undefined)	i
CN(Cc1ccccc1)C(=O)CCc1ccnc(N2CCOCC2)c1	i
O=[S+]1([O-])NC2(CCN(Cc3ccc(OC(F)(F)F)cc3)C2)CNc2ccccc21 (centres undefined)	i
CN1C(=O)c2ccccc2Sc2ccc(NC(=O)c3ccccc3F)cc21	i
CC(C)CN(Cc1cnn(C)c1)C(=O)C1CCN(C(=O)C2CCC2)CC1	i
Cc1ccccc1Cn1c(=O)n(Cc2ccco2)c(=O)c2oc3ccccc3c21	i
COCCN1CCC(N2CCN(S(=O)(=O)Cc3ccc(F)cc3Cl)CC2)C1=O (centres undefined)	i
O=C(Cc1ccccc1)NCC1CN(C(=O)Cc2cccc(Oc3ccccc3)c2)CC12CN(c1ccccc1)C2 (centres undefined)	i
Cc1cccc(-c2ocnc2C(=O)N2CCC3(CC2)CC(O)CCO3)c1 (centres undefined)	i
CCc1nc2c(=O)n(CC(=O)NCc3ccc(F)cc3Cl)nc(C)c2s1	i
COc1cccc(CN2C[C@@H](CO)[C@H](NC(=O)C3CC3)C2)c1OC	i
CCN1C[C@@H]2C(C(=O)Nc3cccc(Cl)c3)=NO[C@@H]2C1	i
